# Screening results deposited in PubChem BioAssay by National Center for Advancing Translational Sciences (NCATS).
# An excerpt weighted towards active compounds, which were near 12% of everything screened.
# BAZ2B inh = BAZ2B (human) inhibition; Q9UIF8; 4.4% of 360,000 active; AlphaScreen BAZ2B-H3K14Ac peptide displacement; Potency, µM (series often up to 114 µM), inactives show at the highest dose activity change, negative = inhibition, most hits filed as inhibitors; note: potency is the fitted concentration of half-maximal effect; % is set by controls: 0 for no effect and ±100 for the full control effect; nearly all actives have a fitted effect of over 60% in size
#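 Protein-peptide AlphaScreen: BAZ2B 50 nM, b-H3K14Ac 50 nM, 1x PBS pH 7.4 + 0.01% Tween-20. Preincubation 30 min RT; cpd 30 min RT (top 110 uM); beads 20 min RT, light-protected.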
# JMJD2A Tudor = JMJD2A Tudor domain (human) inhibition; 4.4% of 390,000 active; O75164; Potency, µM (highest dose often 114 µM), for the others: at the top dose activity change, negative = inhibition, most hits filed as inhibitors; AlphaScreen JMJD2A-Tudor / H3K4me3 peptide binding; note: potency is the fitted concentration of half-maximal effect; % is set by controls: 0 for no effect and ±100 for the full control effect; nearly all actives have a fitted effect of over 50% in size
# HP1b binding inh = HP1-beta chromodomain-methylated histone interaction inhibition; AlphaScreen HP1-beta / biotin-H3K9me3 peptide binding; AID 540317; 0.56% of 390,000 active; Potency, µM (titrated, usually from 114 µM), for the others: at the top dose activity change, negative = inhibition, actives largely listed as inhibitors; note: potency is the fitted concentration of half-maximal effect; nearly all actives have a fitted effect of over 70% in size
# Target sequence (P83916 whole entry, looked up): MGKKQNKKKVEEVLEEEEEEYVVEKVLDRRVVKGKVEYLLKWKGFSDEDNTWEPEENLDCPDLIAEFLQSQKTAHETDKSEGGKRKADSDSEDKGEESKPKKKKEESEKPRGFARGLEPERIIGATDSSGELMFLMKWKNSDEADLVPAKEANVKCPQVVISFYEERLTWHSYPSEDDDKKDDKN
#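 HP1-beta protein (50 nM final) preincubated 30 min at room temperature with biotinylated H3(1-18)K9me3 peptide (50 nM) in PBS pH 7.4, 0.01% Tween-20, then compound added for 30 min. AlphaScreen streptavidin donor/nickel chelate acceptor beads (10 ug/mL final), 30 min dark, luminescence read.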
# PLK1 PBD block = PLK1 (human) polo-box domain binding inhibition | Potency, µM, for the others: max response, negative = inhibition, actives largely listed as inhibitors | P53350 | 2.8% of 360,000 active | Plk1 PBD binding of FITC phosphopeptide, fluorescence polarization; note: potency is the fitted concentration of half-maximal effect; series mostly up to about 57 µM; % is set by controls: 0 for no effect and ±100 for the full control effect; nearly all actives have a fitted effect of over 65% in size
# Target sequence (P53350 whole entry, looked up, the tested form may be a part): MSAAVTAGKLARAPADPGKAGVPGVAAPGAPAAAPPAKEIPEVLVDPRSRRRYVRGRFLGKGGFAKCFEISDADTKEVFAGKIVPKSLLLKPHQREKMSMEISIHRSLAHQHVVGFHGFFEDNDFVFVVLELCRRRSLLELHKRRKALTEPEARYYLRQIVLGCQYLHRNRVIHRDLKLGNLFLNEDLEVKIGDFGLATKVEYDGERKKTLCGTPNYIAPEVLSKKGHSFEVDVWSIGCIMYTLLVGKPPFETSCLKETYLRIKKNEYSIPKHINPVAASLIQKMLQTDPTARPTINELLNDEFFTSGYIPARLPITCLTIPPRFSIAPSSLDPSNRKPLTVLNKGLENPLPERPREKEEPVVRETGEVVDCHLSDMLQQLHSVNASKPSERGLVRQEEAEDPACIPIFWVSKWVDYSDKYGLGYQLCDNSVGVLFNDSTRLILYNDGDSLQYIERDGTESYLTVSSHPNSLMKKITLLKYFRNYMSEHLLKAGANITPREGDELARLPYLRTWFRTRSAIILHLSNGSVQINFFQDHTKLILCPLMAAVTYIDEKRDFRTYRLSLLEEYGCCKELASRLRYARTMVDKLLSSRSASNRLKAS
# PI5P4K alpha inh = blocks human PI5P4K alpha kinase activity | max response, % | 1.2% of 330,000 active | P48426 | PI5P4Kalpha enzyme, ADP-Glo luminescence, 60 min; active compounds read low; active = max response of -50% or lower; inconclusive = between -30% and -50%; inactive = -30% or higher; note: value at the top dose of about 77 µM; % is set by controls: 0 for no effect and ±100 for the full control effect
#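 PI5P4Kalpha ADP-Glo assay; 5 microM ATP final; 60 min RT reaction; HEPES pH 7.4/EGTA/CHAPS, 5% DMSO; controls lacking substrate or enzyme; luminescent end-point.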
# G9a block = G9a (human) methyltransferase inhibition | AID 504332 | Q96KQ7 | Potency, µM (series often up to 102 µM), for inactives: top-dose activity, negative = inhibition, usual class: inhibitors | G9a H3K9 monomethylation, AlphaScreen, 2 h | 8.8% of 350,000 active; note: potency is the fitted concentration of half-maximal effect; % is set by controls: 0 for no effect and ±100 for the full control effect; nearly all actives have a fitted effect of over 75% in size
#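 Compounds were preincubated with 20 nM G9a for 15 min, after which biotinylated H3K9 peptide (500 nM) and SAM (20 uM) started a 2 h room-temperature reaction. Monomethylated product was quantified by antibody-based AlphaScreen chemiluminescence.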
# * marks the source's active call; other numbers are inactive results; ? = inconclusive; / = not tested or not shown; [ ] = another dose, or the depositor's remark. Unless noted, calls come from the whole dose curve; as a rule, active = well fitted curve in the direction sought with a large enough effect; inconclusive = small, poorly fitted or top-dose-only effect, or another doubt; inactive = no such curve, though single readings can be large; an effect the other way counts as inactive or inconclusive.
SMILES,BAZ2B inh,JMJD2A Tudor,HP1b binding inh,PLK1 PBD block,PI5P4K alpha inh,G9a block
Cc1cccc(N(C)C(=O)CCNS(=O)(=O)c2ccc3c(c2)CCN3C(=O)C2CC2)c1,1.0%,-19.4%,20.3%[57 µM],/,/,1.1%[59 µM]
CNCCNS(=O)(=O)c1cccc2cnccc12,/,/,/,/,/,29.9µM*
CCc1ccc(N(CC)C(=O)c2ccc3c(=O)n4c(nc3c2)CCCCC4)cc1,-8.1%,-20.8%,16.8%,/,/,12.5%[59 µM]
Cc1ccc(S(=O)(=O)Nc2cc3c(cc2NCc2ccccc2)n(C)c(=O)n3C)cc1,-30.5%,?,?,/,/,15.8µM*
O=Cc1ccc2oc3nc4n(c(=O)c3c(=O)c2c1)CCCS4,56.2µM*,?,?,?,-72.6*,?
CCOc1cc(C=NNC(=O)c2cccc(S(=O)(=O)N3CCCC3)c2)ccc1O,/,-28.0%,46.6%,-3.0%,0.5,/
N#Cc1c(N)nc2c(c1-c1cccs1)CCCC2,-3.2%,-10.9%,29.1%,-4.4%,8.4,33.8%[59 µM]
COc1cccc(C(=O)Nc2c3c(nn2-c2ccc(Cl)cc2)CS(=O)(=O)C3)c1,-0.1%,-21.1%,18.6%,/,/,-18.1%[59 µM]
COCCn1c(-c2ccc(Cl)cc2)cnc1SCC(=O)NCc1cccs1,?,?,?,-9.0%,-8.3,44.7µM*
Cc1ccc(NC(=O)C(=O)NCC(c2cccnc2)N2CCN(c3ccccc3F)CC2)cc1Cl (stereo not drawn),-6.0%,-11.2%,48.2%,/,/,-3.2%[59 µM]
CC(=O)c1cccc(NS(=O)(=O)c2cc3c(cc2C)n(C)c(=O)c(=O)n3C)c1,0.6%,-4.0%,33.0%,/,/,-1.3%[59 µM]
CCOC(=O)C1=C[C@@H](C2CCCC2)N(S(=O)(=O)c2ccc([N+](=O)[O-])cc2)[C@H]1c1ccccc1,/,/,/,0.6%,-0.7,/
COc1cccc(CNC(=O)C2CCCN(S(=O)(=O)c3ccc4c(ccn4C)c3)C2)c1OC (stereo not drawn),-2.3%,-18.8%,19.4%[57 µM],/,/,5.5%[59 µM]
O=C(CSc1ncccn1)NCCC1=CCCCC1,5.2%,-6.1%,22.8%,-8.8%,1.0,-12.1%
CCOc1ccc(/C=C/c2nc(C#N)c(N(C)C)o2)cc1,?,-20.4%,24.7%,/,/,-33.5%[59 µM]
COc1ccc(OC)c(N2C(=NC(=O)C3CCCCC3)SC3CS(=O)(=O)CC32)c1 (stereo not drawn),-8.0%,-15.2%,27.0%,-1.6%,0.4,5.4%[59 µM]
CC1CCCC(N2CCN(C(=O)c3ccccc3F)CC2)C1 (stereo not drawn),-2.2%,-4.8%,39.8%,-0.5%,-6.1,-4.7%
CCOc1ccc(-n2nc3ccc(NC(=O)Cc4ccccc4)cc3n2)cc1,-0.8%,-15.0%,-8.3%,/,/,-36.2%[59 µM]
C#CCOCCOCCOCCNc1nc(N2CCN(C(=O)C(Cc3cc4ccccc4[nH]3)n3cc(C(N)C(C)CC)nn3)CC2)nc(N2CCN(C(=O)C(Cc3cc4ccccc4[nH]3)n3cc(C(N)C(C)CC)nn3)CC2)n1 (stereo not drawn),28.2µM*,28.2µM*,?,-6.3%,-51.7*,-102.6%[59 µM]
CC(=O)c1cnc2c(-c3ccc(Cl)cc3)cnn2c1C,6.7%,-10.7%[11.4 µM],-0.6%,29.9µM*,9.7,24.6%[59 µM]
COc1cccc(NC(=O)CN(C)CC(=O)Nc2ccc3c(c2)OCO3)c1,/,-20.7%,16.1%[57 µM],-1.3%,6.4,/
CN(Cc1ccccc1)C(=O)COC(=O)c1cc2ccccc2oc1=O,/,-12.4%,27.6%,-4.5%,0.0,/
Cc1ccc(NC(=O)CN(C)CC(=O)Nc2cccc(F)c2)cc1S(=O)(=O)N1CCCCCC1,50.1µM*,17.8µM*,?,-2.2%,17.0,5.62µM*
COc1cc(/C=C2/SC(=S)N(Cc3ccccc3)C2=O)cc(Cl)c1O,12.6µM*,25.1µM*,?,-33.1%,?,44.7µM*
N#C/C(=C\c1ccc(OCc2ccc(F)cc2)cc1)C(=O)Nc1cccc(C(=O)O)c1,79.4µM*,-30.5%,21.7%,?,-15.8,-8.2%[12.7 µM]
SMILES,BAZ2B inh,JMJD2A Tudor,HP1b binding inh,PLK1 PBD block,PI5P4K alpha inh,G9a block
O=C(NCC(=O)N1CCCCCC1)c1ccc(Cl)cc1,-3.1%,?,-0.1%,6.7µM*,-19.1,-9.3%
Cc1ccccc1NC(=O)Cc1nc(COC(=O)c2ccccn2)cs1,9.2%,0.7%,19.6%,-4.5%,-12.5,50.1µM*
CCOc1cc(N2CCOCC2)c(OCC)cc1NC(=O)CSc1ncn[nH]1,-36.2%,-7.2%,15.4%,-12.8%,-18.7,44.7µM*
O=C(NC1CCCC1)C(c1ccncc1)N(Cc1ccccc1)C(=O)c1ccc(-c2ccccc2)[nH]1 (stereo not drawn),44.7µM*,?,-10.5%,-1.0%,-7.4,-11.8%[59 µM]
COC(=O)N1CCC2(CCN(Cc3ccccc3OC)CC2)CC1,/,/,/,/,/,-0.9%[12.7 µM]
Oc1ccccc1/C=N/Nc1ccccc1,-35.9%,-31.9%,22.0%,-5.4%,14.0,8.91µM*
Cc1cc(C)c2sc(N(CCCN(C)C)C(=O)c3ccc(S(=O)(=O)N(C)Cc4ccccc4)cc3)nc2c1,?,?,?,2.9%,-0.3,39.8µM*
COc1ccccc1C1CC(c2c(-c3ccccc3)c3cc(Cl)ccc3[nH]c2=O)=NN1S(C)(=O)=O (stereo not drawn),-4.9%,-17.8%,30.4%,9.8%,-3.9,?
O=C(CCCCn1c(=O)c2ccccc2n(Cc2ccccc2Cl)c1=O)NCCc1ccccc1,40.8%,-12.6%,60.2%,/,/,26.7%[59 µM]
Cn1c(SCC(=O)N2CCN(c3ccccc3)CC2)nnc1-c1ccccc1,-19.6%,-8.3%,21.2%,0.5%,0.1,50.1µM*
C=C(C)Cn1c(=O)c2c(nc3n2CCN3c2ccc(CC)cc2)n(C)c1=O,21.8%,-1.6%,78.3%,/,/,18.3%[59 µM]
Cc1cc2oc(C(=O)Nc3sc4c(c3C(=O)NCC3CCCO3)CCCC4)cc(=O)c2cc1C (stereo not drawn),-0.9%,-13.2%,37.3%,/,/,1.9%[59 µM]
CN(C)c1nc(N(C)C)c2cnn(C)c2n1,/,-2.7%,26.3%,2.5%,-3.3,/
O=C(CSc1ccc(-c2ccco2)nn1)Nc1ccccc1F,-16.2%,-4.6%,26.8%,-14.5%,-15.1,39.8µM*
COCCCNC(=S)NNC(=O)c1cc(-c2ccncc2)nc2ccccc12,-12.4%,-4.4%,45.0%,-2.2%,-4.9,/
